Assay results published in PubChem BioAssay (Tox21).
Inconclusive results are not listed. Where a call stands in place of a potency, no number is given. Active and inactive are the calls of the source. Unless noted, calls come from the whole dose curve.

What was measured:
[1] = Nuclear factor erythroid 2-related factor 2/antioxidant responsive element (Nrf2/ARE) small molecule agonists: luciferase reporter gene qHTS assay in human keratinocytes (AID 1919969); note: nearly all actives have a fitted effect of over 35% in size; note: potency is the fitted concentration of half-maximal effect
[2] = target: Gonadotropin-releasing hormone receptor (Homo sapiens) (UniProt P30968); test: Human gonadotropin-releasing hormone receptor (GnRHR) small molecule agonists, calcium flux assay in GnRHR-HEK293 cells (AID 1920063); note: nearly all actives have a fitted effect of over 35% in size
Gonadotropin-releasing hormone receptor (Homo sapiens), sequence (P30968 whole entry, looked up): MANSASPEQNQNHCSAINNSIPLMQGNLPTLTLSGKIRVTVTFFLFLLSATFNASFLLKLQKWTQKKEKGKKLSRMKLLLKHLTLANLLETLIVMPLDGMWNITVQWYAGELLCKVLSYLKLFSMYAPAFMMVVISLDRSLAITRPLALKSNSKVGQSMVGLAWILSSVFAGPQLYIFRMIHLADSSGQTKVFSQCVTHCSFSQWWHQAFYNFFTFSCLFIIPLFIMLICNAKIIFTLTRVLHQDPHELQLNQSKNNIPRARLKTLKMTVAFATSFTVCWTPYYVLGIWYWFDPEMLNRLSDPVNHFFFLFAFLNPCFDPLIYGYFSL
Outline: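 Agonist mode: compounds at 15 concentrations, in triplicate, went onto calcium dye-loaded GnRHR-HEK293 cells. Intracellular calcium was then followed as 480/540 nm fluorescence at 1 s intervals over 3 min.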

[3] = G protein-coupled receptor (GPCR) small molecule agonists, calcium flux assay: HEK293 wild type cell line counter screen (AID 1920065)
Outline: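 Calcium flux counter screen: compound added in agonist mode at 15 concentrations in triplicate to dye-loaded parental HEK293 cells. Fluorescence (480/540) read kinetically for 3 min; ATP served as positive control.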

[4] = p53 small molecule agonists, cell-based qHTS assay with human liver microsomes (AID 1963577)
Outline: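 Compounds act here after metabolic activation: human liver microsomes and NADPH, both at 0.5 mg/mL final, were co-added to p53RE-bla cells. Incubation ran 16 h at 37 C, followed by LiveBLAzer detection.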

[5] = p53 small molecule agonists, cell-based qHTS assay with rat liver microsomes (AID 1963578)
Outline: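 Read-out is beta-lactamase reporter fluorescence (LiveBLAzer, 2 h, room temperature, dark) in p53RE-bla cells treated 16 h at 37 C with compound, rat liver microsomes and NADPH, both 0.5 mg/mL final.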

[6] = p53 small molecule agonists, cell-based qHTS assay with human liver microsomes: qHTS cell viability counter screen (AID 1963579); note: nearly all actives have a fitted effect of over 45% in size; note: potency is the fitted concentration of half-maximal effect
Outline: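 Cells carrying the p53 response-element beta-lactamase reporter are treated for 16 h at 37 C with test compounds in the presence of human liver microsomes and NADPH (both 0.5 mg/mL final); ATP-based CellTiter-Glo luminescence then reports viability.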

[7] = p53 small molecule agonists, cell-based qHTS assay with rat liver microsomes: qHTS cell viability counter screen (AID 1963580); note: nearly all actives have a fitted effect of over 45% in size; note: potency is the fitted concentration of half-maximal effect
Outline: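 Luminescent ATP readout (CellTiter-Glo, 30 min at room temperature) reports viability of p53RE-bla HCT-116 cells after 16 h at 37 C with test compounds under metabolic activation by rat liver microsomes and NADPH at 0.5 mg/mL final each.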

[8] = p53 small molecule agonists, cell-based qHTS assay: qHTS cell viability counter screen (AID 1963581); note: nearly all actives have a fitted effect of over 45% in size
Outline: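 Counter screen read by CellTiter-Glo luminescence (ATP content, 30 min at room temperature), run in the same wells as the beta-lactamase reporter read. HCT-116 p53RE-bla cells saw compounds for 16 h at 37 C.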

[9] = target: 5-hydroxytryptamine receptor 2A (Homo sapiens) (UniProt P28223); test: 5-hydroxytryptamine receptor 2A (HTR2A) small molecule antagonists, cell-based qHTS assay (AID 1963586); note: nearly all actives have a fitted effect of over 45% in size; note: potency is the fitted concentration of half-maximal effect
5-hydroxytryptamine receptor 2A (Homo sapiens), sequence (P28223 whole entry, looked up): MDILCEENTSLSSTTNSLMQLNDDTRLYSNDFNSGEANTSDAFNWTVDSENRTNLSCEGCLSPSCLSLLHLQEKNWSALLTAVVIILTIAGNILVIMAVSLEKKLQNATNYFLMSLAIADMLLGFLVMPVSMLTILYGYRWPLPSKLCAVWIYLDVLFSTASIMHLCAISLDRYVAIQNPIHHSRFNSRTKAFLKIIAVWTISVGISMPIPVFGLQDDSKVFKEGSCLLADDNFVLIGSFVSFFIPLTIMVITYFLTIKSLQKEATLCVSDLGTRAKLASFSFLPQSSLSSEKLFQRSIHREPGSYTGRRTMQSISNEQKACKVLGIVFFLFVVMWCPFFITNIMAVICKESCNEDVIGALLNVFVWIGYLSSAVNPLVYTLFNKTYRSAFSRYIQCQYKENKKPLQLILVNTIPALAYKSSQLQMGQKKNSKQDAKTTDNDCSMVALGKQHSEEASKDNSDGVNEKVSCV
Outline: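 CHO cells stably expressing human HTR2A were plated for 18 h at 37 C, then loaded with calcium dye for 1 h. Compounds were preincubated 5 min at room temperature before DOI (4 nM solution) was added. Kinetic fluorescence was read for 3 min.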

[10] = target: Muscarinic acetylcholine receptor M1 (Homo sapiens) (UniProt P11229); test: Cholinergic receptor muscarinic 1 (CHRM1) small molecule antagonists, cell-based qHTS assay (AID 1963588); note: nearly all actives have a fitted effect of over 40% in size
Muscarinic acetylcholine receptor M1 (Homo sapiens), sequence (P11229 whole entry, looked up): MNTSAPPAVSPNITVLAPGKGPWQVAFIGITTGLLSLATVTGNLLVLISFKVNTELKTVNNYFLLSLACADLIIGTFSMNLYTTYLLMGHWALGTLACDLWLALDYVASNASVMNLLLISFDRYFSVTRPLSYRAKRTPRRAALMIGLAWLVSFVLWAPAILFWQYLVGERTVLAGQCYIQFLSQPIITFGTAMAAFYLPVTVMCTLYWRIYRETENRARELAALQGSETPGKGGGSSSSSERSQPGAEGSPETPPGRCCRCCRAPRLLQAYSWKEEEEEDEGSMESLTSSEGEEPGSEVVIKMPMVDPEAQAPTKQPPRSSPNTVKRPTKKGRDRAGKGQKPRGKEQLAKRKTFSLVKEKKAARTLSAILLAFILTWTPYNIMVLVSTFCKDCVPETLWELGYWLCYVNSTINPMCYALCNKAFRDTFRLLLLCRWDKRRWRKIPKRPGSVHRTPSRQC
Outline: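 Compounds were tested at 15 concentrations in three independent runs. Dye-loaded CHRM1-CHO cells were exposed 5 min at room temperature before stimulation by acetylcholine added at 50nM. Intracellular calcium was read kinetically on FDSS for 3 min.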

[11] = target: Muscarinic acetylcholine receptor M1 (Homo sapiens) (UniProt P11229); test: Cholinergic receptor muscarinic 1 (CHRM1) small molecule agonists, cell-based qHTS assay (AID 1963589); note: nearly all actives have a fitted effect of over 35% in size; note: potency is the fitted concentration of half-maximal effect
Outline: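 Agonist-mode calcium-flux screen: compounds at 15 concentrations, three independent runs, were pin-transferred onto dye-loaded human CHRM1-CHO cells. Fluorescence was then recorded kinetically every second over minutes.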

[12] = target: Beta-2 adrenergic receptor (Homo sapiens) (UniProt P07550); test: Adrenergic beta2 receptor (ADRB2) small molecule antagonists, cell-based qHTS assay (AID 1963592); note: series mostly up to about 92 µM; nearly all actives have a fitted effect of over 50% in size
Beta-2 adrenergic receptor (Homo sapiens), sequence (P07550 whole entry, looked up): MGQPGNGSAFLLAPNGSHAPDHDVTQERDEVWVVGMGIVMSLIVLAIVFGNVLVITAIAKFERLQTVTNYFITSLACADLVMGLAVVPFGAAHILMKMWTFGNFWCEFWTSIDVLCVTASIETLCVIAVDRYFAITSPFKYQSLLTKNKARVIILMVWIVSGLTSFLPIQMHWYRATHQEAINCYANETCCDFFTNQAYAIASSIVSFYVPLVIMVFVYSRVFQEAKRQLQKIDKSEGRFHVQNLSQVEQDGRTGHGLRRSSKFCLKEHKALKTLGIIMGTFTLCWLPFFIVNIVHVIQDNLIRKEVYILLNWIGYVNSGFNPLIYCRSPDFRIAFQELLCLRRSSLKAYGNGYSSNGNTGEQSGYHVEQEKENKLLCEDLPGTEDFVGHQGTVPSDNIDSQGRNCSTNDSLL
Outline: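 Assay format: CHO-ADRB2 cells, 18-20hr seeding at 37C/5% CO2, then compound plus 1nM isoproterenol agonist mix for 0.5hr RT. Homogeneous time-resolved fluorescence cAMP detection after 1hr, expressed as 665/615 nm ratio.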

[13] = target: D(2) dopamine receptor (Homo sapiens) (UniProt P14416); test: Dopamine D2 receptor (DRD2) small molecule agonists, cell-based qHTS assay (AID 1963594); note: nearly all actives have a fitted effect of over 35% in size
D(2) dopamine receptor (Homo sapiens), sequence (P14416 whole entry, looked up): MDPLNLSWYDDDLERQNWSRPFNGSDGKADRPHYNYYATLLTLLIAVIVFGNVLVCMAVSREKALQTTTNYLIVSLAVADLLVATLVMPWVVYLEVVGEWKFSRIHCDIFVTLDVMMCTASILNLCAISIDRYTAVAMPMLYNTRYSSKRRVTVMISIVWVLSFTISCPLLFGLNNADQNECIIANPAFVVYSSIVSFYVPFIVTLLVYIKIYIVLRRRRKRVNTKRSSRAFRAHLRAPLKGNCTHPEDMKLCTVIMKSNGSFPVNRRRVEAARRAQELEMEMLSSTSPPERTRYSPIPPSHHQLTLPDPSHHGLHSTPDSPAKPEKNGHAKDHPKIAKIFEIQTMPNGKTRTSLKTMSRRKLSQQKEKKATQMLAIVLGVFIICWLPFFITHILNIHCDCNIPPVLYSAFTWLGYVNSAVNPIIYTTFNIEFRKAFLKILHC
Outline: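 HEK293 cells stably expressing DRD2 were cultured 24 h at 37 C, then given Ro20-1724 (0.1 mM final) and compounds for 10 min at room temperature. NKH477 (200nM) was then added for 30 min. cAMP was read by HTRF.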

[14] = target: D(2) dopamine receptor (Homo sapiens) (UniProt P14416); test: Dopamine D2 receptor (DRD2) small molecule antagonists, cell-based qHTS assay (AID 1963595; active = well fitted inhibition curve with a large enough effect in the signal ratio in the repeat runs, with a control signal flat; the % refers to the signal ratio)
Outline: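 Antagonism was scored as restored cAMP in HEK293-DRD2 cells. These cells were stimulated with 200 nM NKH477 and 12 nM quinpirole for 30 min at room temperature, in the presence of 0.1 mM Ro20-1724.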

[15] = target: 5-hydroxytryptamine receptor 2A (Homo sapiens) (UniProt P28223); test: 5-hydroxytryptamine receptor 2A (HTR2A) small molecule agonists, cell-based qHTS assay (AID 1963587); note: nearly all actives have a fitted effect of over 30% in size; note: potency is the fitted concentration of half-maximal effect
Outline: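 HTR2A-CHO cells, plated 18 h at 37 C/5% CO2, dye-loaded 1 h at 37 C; compounds in DMSO added by pin tool (agonist mode). Intracellular calcium flux read as kinetic fluorescence on FDSS over 2 min at 1 s intervals.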

[16] = target: KiSS-1 receptor (Homo sapiens) (UniProt Q969F8); test: Human kisspeptin (KISS1R) small molecule agonists, calcium flux assay in KISS1R-HEK293 cells (AID 1920064; active = well fitted activation curve with a large enough effect in the repeat runs)
KiSS-1 receptor (Homo sapiens), sequence (Q969F8 whole entry, looked up): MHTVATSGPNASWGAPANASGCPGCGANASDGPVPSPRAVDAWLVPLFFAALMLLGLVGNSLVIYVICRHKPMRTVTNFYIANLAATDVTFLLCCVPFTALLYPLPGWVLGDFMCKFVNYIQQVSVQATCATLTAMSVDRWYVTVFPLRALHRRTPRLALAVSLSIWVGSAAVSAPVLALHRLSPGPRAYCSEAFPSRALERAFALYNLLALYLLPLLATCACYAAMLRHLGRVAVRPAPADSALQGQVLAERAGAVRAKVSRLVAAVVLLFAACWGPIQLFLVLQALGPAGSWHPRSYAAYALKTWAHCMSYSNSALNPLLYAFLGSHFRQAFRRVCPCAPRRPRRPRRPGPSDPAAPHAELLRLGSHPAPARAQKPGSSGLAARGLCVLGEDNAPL
Outline: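 Agonist mode: intracellular calcium rise tracked at 1 s intervals over 3 min (480/540 nm) immediately after compound addition to dye-loaded KISS1R-HEK293 stable cells. Each compound tested at 15 concentrations in triplicate.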

[17] = p53 small molecule agonists, cell-based qHTS assay (AID 1963582; active = well fitted activation curve with a large enough effect in the signal ratio in the repeat runs, not every such curve was filed as active; the % refers to the signal ratio)
Outline: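 Read-out is beta-lactamase FRET fluorescence after 2 h at room temperature with LiveBLAzer B/G substrate. p53 response element-bla cells were treated 16 h at 37 C with compounds in DMSO, added 5 h after seeding.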

[18] = target: Beta-2 adrenergic receptor (Homo sapiens) (UniProt P07550); test: Adrenergic beta2 receptor (ADRB2) small molecule agonists, cell-based qHTS assay (AID 1963593);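 note: CHO cells stably overexpressing human ADRB2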
Outline: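 CHO cells stably over-expressing ADRB2 were plated overnight at 37C, then dosed with compounds plus a stimulation mix containing 100uM IBMX and 25uM Ro-20-1724 for 0.5hr at room temperature. cAMP was measured by HTRF competition, 1hr.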

[19] = cAMP Responsive Elements (CRE) small molecule antagonists, cell-based qHTS assay (AID 1963591; active = well fitted inhibition curve with a large enough effect in the signal ratio in the repeat runs, not every such curve was filed as active; the % refers to the signal ratio)
Outline: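 Antagonist mode: compounds are added alongside the adenylyl cyclase activator NKH477 (0.25 uM final) to CRE-bla HEK293T cells for 3 h. LiveBLAzer FRET substrate, 2 h at room temperature, reports bla expression.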

[20] = cAMP Responsive Elements (CRE) small molecule agonists, cell-based qHTS assay (AID 1963590)
Outline: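 Agonist mode: compound added to CRE-bla HEK 293T cells (2,000/well, 18 h after plating) for 3 h at 37 C/5% CO2. Reporter activity detected via FRET beta-lactamase substrate, 2 h room-temperature loading.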

| Compound | Potency [1] | Potency [2] | Potency [3] | Potency [4] | Potency [5] | Potency [6] | Potency [7] | Potency [8] | Potency [9] | Potency [10] | Potency [11] | Potency [12] | Potency [13] | Potency [14] | Potency [15] | Potency [16] | Potency [17] | Potency [18] | Potency [19] | Potency [20] |
| --- | --- | --- | --- | --- | --- | --- | --- | --- | --- | --- | --- | --- | --- | --- | --- | --- | --- | --- | --- | --- |
| NCCCOCCOCCOCCCN | inactive | inactive | inactive | inactive | inactive | inactive | inactive | inactive | inactive | inactive | inactive | inactive | inactive | inactive |  |  |  |  |  |  |
| CCCCN(CCCC)c1ccc(C(=O)c2ccccc2C(=O)O)c(O)c1 | inactive | inactive | inactive |  | inactive | 16.4 µM (active) | 41.2 µM (active) |  |  | inactive | 49.4 µM (active) | inactive | inactive | inactive | 55.5 µM (active) |  |  |  |  |  |
| CCC(CN)=C(c1ccccc1)c1ccccc1 | inactive |  | inactive | inactive | inactive | inactive | inactive | inactive | inactive |  | inactive | inactive | inactive | inactive | 23.9 µM (active) | inactive | inactive |  |  |  |
| Cc1cc(O)c2c(c1)C(=O)c1cc(O)cc(O)c1C2=O | 33.6 µM (active) |  | inactive | inactive | inactive | inactive | inactive | inactive | inactive | inactive | inactive | inactive | inactive | inactive | inactive | inactive |  | inactive |  |  |
| O=C(Nc1ncc([N+](=O)[O-])s1)c1cccs1 | 1.06 µM (active) | inactive |  | inactive | inactive | inactive |  | inactive |  | inactive | inactive |  | inactive | inactive |  |  | inactive |  | inactive |  |
| Cc1ccc(O)c(C(C)(C)C)c1 | inactive |  | inactive | inactive | inactive | inactive | inactive | inactive | 33.4 µM (active) | inactive | inactive | inactive | inactive | inactive |  | inactive | inactive | inactive |  |  |
| CC(C)CCCCCCCOC(=O)c1ccc(C(=O)OCCCCCCCC(C)C)c(C(=O)OCCCCCCCC(C)C)c1 | 24 µM (active) | inactive | inactive | inactive | inactive | 16 µM (active) |  | inactive | inactive | inactive | inactive | inactive | inactive | inactive |  |  | inactive |  | inactive | inactive |
| O=C(N/N=C/c1ccccc1O)c1ccncc1 | 6.68 µM (active) | inactive | inactive | inactive | inactive | 7.93 µM (active) | inactive | inactive |  |  | inactive | inactive |  |  | inactive |  | inactive |  | inactive | inactive |
